Compound activity: PubChem BioAssay, several laboratories
BoNT F protease: BoNT/F light chain protease inhibitors, primary screen, biochemical, flow cytometry, MLPCN library. Multiplex microsphere protease cleavage assay. inhibition, % at 10 µM. Botulinum neurotoxin type F light chain protease (Clostridium botulinum). 360,000 compounds, 0.22% hits; in the data active means inhibition above about 35%, passing the limit was not always enough; inconclusive means no clear call, values can overlap the other calls
Anthrax LF inh2: Bacillus anthracis LF protease inhibitors, primary screen, biochemical, multiplex microsphere, MLPCN library | 360,000 compounds, 0.12% hits | inhibition, % at 10 µM | multiplex microsphere protease cleavage assay
Target sequence (P15917 whole entry, looked up): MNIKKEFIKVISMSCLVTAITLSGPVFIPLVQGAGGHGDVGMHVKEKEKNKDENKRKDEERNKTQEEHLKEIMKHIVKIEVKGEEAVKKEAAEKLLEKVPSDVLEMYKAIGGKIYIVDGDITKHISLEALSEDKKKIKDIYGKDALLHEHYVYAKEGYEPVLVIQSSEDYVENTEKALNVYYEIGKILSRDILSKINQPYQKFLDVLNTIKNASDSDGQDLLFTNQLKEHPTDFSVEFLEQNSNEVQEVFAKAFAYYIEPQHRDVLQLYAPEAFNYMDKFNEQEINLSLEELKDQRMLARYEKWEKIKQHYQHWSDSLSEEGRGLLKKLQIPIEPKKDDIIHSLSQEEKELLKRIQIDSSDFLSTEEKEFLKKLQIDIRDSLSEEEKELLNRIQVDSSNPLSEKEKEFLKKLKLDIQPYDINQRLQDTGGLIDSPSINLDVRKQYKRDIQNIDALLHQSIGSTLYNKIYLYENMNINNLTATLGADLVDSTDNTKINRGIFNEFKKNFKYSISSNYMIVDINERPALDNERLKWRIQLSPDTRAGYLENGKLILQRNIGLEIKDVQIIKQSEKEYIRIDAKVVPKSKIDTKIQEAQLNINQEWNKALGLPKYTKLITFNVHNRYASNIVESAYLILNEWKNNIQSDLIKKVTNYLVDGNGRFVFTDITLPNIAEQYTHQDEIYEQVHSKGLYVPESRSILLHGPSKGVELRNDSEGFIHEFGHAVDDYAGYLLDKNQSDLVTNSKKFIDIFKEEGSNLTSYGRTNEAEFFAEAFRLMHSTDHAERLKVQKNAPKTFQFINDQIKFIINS
MazF activator: activators of E. coli MazEF toxin-antitoxin RNase, primary screen, biochemical, fluorescence, uHTS; Endoribonuclease toxin MazF (Escherichia coli (strain K12)), P0AE70; FAM/BHQ RNA-DNA oligo cleavage fluorescence, 5 h; activation, % at 20 µM; 350,000 compounds, 0.32% hits; in the data active means activation above about 50%
BoNT A protease: BoNT/A light chain protease inhibitors, primary screen, biochemical, flow cytometry, MLPCN library. 360,000 compounds, 0.17% hits. inhibition, % at 10 µM. multiplex microsphere protease substrate cleavage
VHR inh abs: VHR1 phosphatase inhibitors, primary screen, biochemical, absorbance, uHTS; recombinant VHR phosphatase, pNPP absorbance; AID 1654, 2009; inhibition, % at 13.3 µM; 290,000 compounds, 0.52% hits; Dual specificity protein phosphatase 3 (Homo sapiens), P51452; in the data active means inhibition above about 50%
Bead autofluor: compound fluorescence in toxin protease inhibitor counterscreen; compound autofluorescence counterscreen, microsphere flow cytometry; stronger effect = higher value; fluorescence intensity (no concentration beside the values); 360,000 compounds, 3.1% hits; in the data active means fluorescence intensity above about 16000; inconclusive means no clear call, values can overlap the other calls
Large screens that a line does not name were inactive. An excerpt weighted towards active compounds, which were near 4% of everything screened. Unless noted, no stated cut-off is given here; in the data, active means inhibition above about 30%; inconclusive means no clear call, values can overlap the other calls; inactive means below that.

O=C(c1ccc2c(c1)C(=O)N(Cc1ccco1)C2=O)N1CCOCC1	Bead autofluor 23883
O=C(Nc1ccc(F)cc1)Nc1ccccc1N1CCCCC1	none
O=C(/C=C/c1c(Cl)cccc1Cl)NCCc1ccccc1	Bead autofluor 20277
Cc1ccc(OCc2n[nH]c(=S)n2-c2ccc(Br)cc2)cc1	BoNT F protease inconclusive, VHR inh abs 58
O=C(NCc1ccc2c(c1)OCO2)C1CCN(c2ccc(S(=O)(=O)N3CCCC3)cc2)CC1	Bead autofluor 19826
COCCSc1ccccc1C(=O)N1CCN(c2ccccc2OC)CC1	none
Cc1cc(N2CCN(C)CC2)nc2ccc(NC(=O)CCC(=O)NCCC3=CCCCC3)cc12	Bead autofluor 21266 (no result: VHR inh abs)
NC(=O)c1ccsc1NC(=O)CCS(=O)(=O)c1ccc(Cl)cc1	Bead autofluor inconclusive (no result: VHR inh abs)
COc1ccccc1NC(=O)N(Cc1ccccc1)C1=NCC(C)S1 (stereo not drawn)	Bead autofluor 22072
Cc1nn(Cc2ccc(Cl)c(Cl)c2)c(C)c1NC(=O)c1cc(-c2ccc3c(c2)OCO3)on1	BoNT A protease inconclusive, Bead autofluor 19313
CCN(Cc1cnn(C)c1)C(=O)C1CCC(=O)N(CCc2ccc(OC)cc2)C1 (stereo not drawn)	none
O=c1c2ccccc2sn1-c1ccccc1	BoNT A protease 70.4
O=C(Nc1ccc2c(c1)OCO2)c1ccc(Cl)s1	Bead autofluor 16810
OCCC1CN(CCCc2ccccc2)CCN1Cc1ccc(F)cc1 (stereo not drawn)	VHR inh abs 56 (no result: BoNT F protease, Anthrax LF inh2, BoNT A protease, Bead autofluor)
COc1nccnc1NS(=O)(=O)c1ccc(NC(=S)NC(=O)/C=C/c2ccccc2)cc1	none
CC(C)NC(=O)C1(C)CCCN1C(=O)c1ccccc1Br (stereo not drawn)	none (no result: MazF activator, VHR inh abs)
O=C(COc1cccc(Cl)c1)N/N=C\c1cc2ccccc2nc1Cl	MazF activator 147.8
Cc1ccc(C)c(C(=O)CN2Cc3ccccc3C2=O)c1	none
O=C(NCCS(=O)(=O)NCc1ccccc1)c1ccccc1	none (no result: VHR inh abs)
N#C/C(=C(O)\C=C\c1ccccc1)c1nc2ccccc2[nH]1	BoNT F protease inconclusive
COC1OC(COC(=O)c2ccccc2)C(OC(=O)c2ccccc2)C1OC(=O)c1ccccc1 (stereo not drawn)	BoNT F protease inconclusive (no result: VHR inh abs)
Cc1ccc(NC(=O)c2cn(-c3cccc(C)n3)cn2)cc1	none
Cn1c(=O)oc2cc(S(=O)(=O)NCCC(=O)NC3CCCC3)ccc21	none
CCOC(=O)CNC(=O)CSc1ncnc2c1nnn2-c1ccc(F)cc1	none
O=C(CSc1nnc(-c2ccncc2)n1CC1CCCO1)Nc1cccc(O)c1 (stereo not drawn)	Bead autofluor 22751
CC(=O)N1CCCc2cc(S(=O)(=O)N3CCCC(C(=O)NCc4ccccc4)C3)ccc21 (stereo not drawn)	none
COc1ccc(Oc2nc3ccccc3nc2C(F)(F)F)cc1	Bead autofluor 23577
O=C1NC(=O)N(Cc2ccccc2)C(=O)/C1=C\N1CCCc2ccccc21	none
CCc1ccc(OCc2nnc(SCC(=O)N3CCN(c4ccccc4)CC3)o2)cc1	none
COc1ccc(-c2cc(-c3ccc(OC)cc3)nc(-c3ccc4c(c3)NC(=O)CO4)c2)cc1	Bead autofluor 23016
CCCC(C(=O)OCC)P(=O)(c1ccccc1)c1ccccc1 (stereo not drawn)	BoNT A protease inconclusive, Bead autofluor 23167
CN(CCCNS(=O)(=O)c1cccc2cccnc12)Cc1ccccc1	none
OC(c1ccc(OCc2ccccc2)cc1)c1nnc(-c2ccccc2)o1 (stereo not drawn)	MazF activator 96
CCc1cc(=O)oc2cc(C)cc(OCC(=O)NCCCn3ccnc3)c12	none
Cc1ccc(OCCC(=O)OCC(=O)NC(=O)NCc2ccccc2)cc1	none (no result: BoNT F protease, Anthrax LF inh2, BoNT A protease, VHR inh abs, Bead autofluor)
CCOc1ccc(NC(=O)C2CCN(S(=O)(=O)c3ccc4c(c3)C(C)(C)C(=O)N4C)CC2)cc1	none
Cc1ccc(-n2c(O)c(C=Nc3ccc4c(c3)OCO4)c3ccccc3c2=O)cc1C	Bead autofluor 22790
CCCCC[C@H](O)/C=C/[C@@H]1[C@@H](C/C=C\CCCC(=O)O)[C@@H](O)C[C@H]1O	none
CCN1/C(=C2\OC(=S)N(C)C2=O)C=Cc2ccccc21	MazF activator 656
CNc1ncnc(Sc2nc(N)nc3nc[nH]c23)c1[N+](=O)[O-]	none (no result: VHR inh abs)
COc1cccc(NC(=O)COC(=O)CCCc2c[nH]c3ccccc23)c1	Bead autofluor 22839
CC(C(=O)NCCCN1CCOCC1)n1cccc1C(=O)c1ccccc1 (stereo not drawn)	none
Cc1ccccc1C(=O)Oc1ccc(Br)cc1C(=S)N1CCCC1	BoNT A protease inconclusive, Bead autofluor 22492
CC1CCCC(C)N1CCCNC(=O)c1ccc2c(c1)NC(=O)c1ccccc1S2 (stereo not drawn)	VHR inh abs 58
COc1ccc(C(=O)OCC(N)=O)cc1[N+](=O)[O-]	none
Cc1ccc(C)c(NC(=S)NNC(=O)c2csc(C(C)C)c2)c1	Bead autofluor 22879
CC(C)(C)c1nc(CN2CCCCC2)cc(CN2CCCCC2)c1O	none
Cc1ccc(OCCC(=O)OCC(=O)N2CCN(S(=O)(=O)c3ccc(C)cc3)CC2)cc1	Bead autofluor 26716 (no result: VHR inh abs)
c1ccc2sc(NC3=NCN(C4CCCCCC4)CN3)nc2c1	Bead autofluor 19894
CCc1cc(C(=O)NNC(=S)NC2CCCCC2)cs1	none
COC(=O)c1ccc(CSc2nc3ccccc3c(=O)n2N)cc1	none
O=C(CSc1n[nH]c(-c2cccs2)n1)NCc1ccc2c(c1)OCO2	Bead autofluor 22840
COC(=O)Cc1cc(=O)n2[nH]c(C)cc2n1	none
Cc1[nH]n(C(N)=S)c(=O)c1N=Nc1ccc(S(=O)(=O)N2CCCCCC2)cc1	BoNT A protease inconclusive, Bead autofluor 21910
COc1ccc(Cn2c(-c3ccccc3C)nc3c(c(=O)c4ccccc4n3C)c2=O)cc1	MazF activator 67.0 (no result: VHR inh abs)
CCOC(=O)C1(CCCc2ccccc2)CCN(C2CCCC2)CC1	none
CCOC(=O)c1c(O)c2ccccc2oc1=O	none
Cn1nc(C(F)(F)F)c(/C=N/OC(=O)c2ccccc2Cl)c1SCc1ccc(Cl)cc1	Bead autofluor 23366
CN(Cc1ccccc1)C(=O)c1cn(C)c2ccc(S(=O)(=O)N3CCCC3)cc2c1=O	VHR inh abs 51
CC(C)N1C(=O)S/C(=C/c2cccnc2)C1=O	BoNT A protease inconclusive, Bead autofluor 22160
CCN(CC)C(=O)CSc1nnc([C@H](CCSC)NC(=O)OC(C)(C)C)o1	none
COc1ccc(NC(=O)CN(C)CC(=O)Nc2sc3c(c2C(N)=O)CCC3)cc1	Bead autofluor inconclusive (no result: VHR inh abs)
COc1ccc(Br)cc1CNc1ccc(S(N)(=O)=O)cc1	none
